We go through 31 compounds from PubChem BioAssay (NCATS).

The target in assay [1] is T1, Hexokinase-4 (Homo sapiens) + Glucokinase regulatory protein (Homo sapiens) (UniProt P35557+Q14397). The assay is described as follows: qHTS assay for inhibitors of recombinant human GCK-GKRP interaction: Diaphorase-coupled assay (AID 743205). In outline:
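A kinetic fluorescence read (Ex 525/Em 590 nm, every minute for 30 minutes) tracked resorufin from a G6PDH-diaphorase coupled GCK reaction. It contained 10 nM GST-GCK, 10 nM FLAG-GKRP, 5 mM glucose, 0.4 mM ATP in Hepes pH 7.6. Normalized to with/without-enzyme DMSO controls.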
(In general: In qHTS, concentration-response curves come from the screen itself.)

Assay [2] concerns the target T1, Hexokinase-4 (Homo sapiens) + Glucokinase regulatory protein (Homo sapiens). The assay is described as follows: qHTS assay for inhibitors of recombinant human GCK-GKRP interaction: ADP-Glo assay (AID 743206).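 Also: plate controls were DMSO plus enzyme for no effect and no enzyme for full effect.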 In outline:
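GST-GCK and FLAG-GKRP (15 nM each in the dispensed mix, with 2 uM S6P) react with 0.4 mM ATP and 5 mM glucose (final) in Hepes pH 7.6 for 60 min at room temperature. ADP is measured by ADP-Glo luminescence.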

For assay [3] the target is unchanged. The assay is described as follows: qHTS assay for inhibitors of recombinant human GCK-GKRP interaction: HTRF assay (AID 743207).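 Also: 0% = DMSO with GCK present and -100% = DMSO wells lacking GCK.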 In outline: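 After 60 min equilibration at room temperature with anti-FLAG XL665 and anti-GST antibodies, FRET ratio (665/615 nm, excitation 320 nm) was read. Proteins: GST-GCK and FLAG-GKRP, each 5 nM, plus 2 uM S6P, pH 7.1 buffer; GCK-free wells define minimum signal.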

The nature of assay [4]: qHTS Assay for Identifying Gametocytocidal Compounds (AID 743244). Also: potency is read from the fitted curve at half-maximal effect.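 As to max response: % is scaled to controls: 0 for no effect and ±100 for the full control effect; actives lower the fluorescent signal which means gametocytes are killed.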 As to conditions: P. falciparum 3D7 stage III-V gametocytes, alamarBlue, 72 h; max response: stronger effect = lower value. An outline of the steps: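 Stage III–V gametocytes of P. falciparum 3D7 were seeded at 20,000 cells/well onto pre-dispensed compounds. After 72 h, 37 °C, 5% CO2, alamarBlue was added for another 24 h.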

The conditions of assay [5]: Ebola virus entry assay, reporter ratio channel; Channel type: primary.
Assay [6] is described as follows: qHTS profiling of the MIPE4 collection as inhibitors of Plasmodium falciparum (3D7) proliferation (AID 743344; call rule not given here;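 also: scaled between DMSO vehicle wells and 0.29 µM artemisinin as full inhibition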). Particulars: P. falciparum 3D7 in erythrocytes, SYBR Green DNA fluorescence, 72 h; at 28.5 µM (top of the series). An outline of the steps:
(§1)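 Erythrocytes infected with P. falciparum (0.3% parasitemia, 2.5% hematocrit) incubated with compounds 72 h at 37 C, 5% CO2. Lysis with saponin/Triton buffer containing SYBR Green I, overnight at room temperature in the dark; DNA fluorescence (485/535 nm) normalised to 0.29 uM artemisinin and DMSO.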

A short description of assay [7]: qHTS profiling of the MIPE4 collection as inhibitors of Plasmodium falciparum (DD2) proliferation (AID 743345; call rule not given here). As to conditions: P. falciparum Dd2 in erythrocytes, SYBR Green DNA, 72 h; at 28.5 µM (top of the series) unless noted. An outline of the steps:
as §1

Assay [8] can be described thus: qHTS profiling of the MIPE4 collection as inhibitors of Plasmodium falciparum (DD2) proliferation (Rep 2) (AID 743346; call rule not given here). As to conditions: P. falciparum Dd2 in erythrocytes, SYBR Green DNA, 72 h; at 28.5 µM (top of the series). In outline:
as §1

A short description of assay [9]: qHTS profiling of the MIPE4 collection as inhibitors of Plasmodium falciparum (HB3) proliferation (AID 743347; call rule not given here;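 also: plate controls were DMSO vehicle wells for no effect and artemisinin wells for full effect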). Particulars: P. falciparum HB3 in erythrocytes, SYBR Green DNA, 72 h; at 28.5 µM (top of the series). An outline of the steps: as §1
The nature of assay [10]: qHTS profiling for inhibitors of Plasmodium falciparum (3D7) proliferation (AID 743322).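 Also: infected erythrocytes exposed to compound for 72 h before lysis; 100% = DMSO vehicle wells and 0% = 0.29 µM artemisinin.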 Particulars: P. falciparum 3D7 proliferation; at 28.7 µM (top of the series) unless noted. An outline of the steps:
as §1

Assay [11] can be described thus: qHTS profiling for inhibitors of Plasmodium falciparum (DD2) proliferation (AID 743323; call rule not given here). As to conditions: lower = more inhibition; at 28.7 µM (top of the series) unless noted. In outline:
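SYBR Green fluorescence (ex 485, em 535 nm) of lysed cultures gives parasite DNA content; wells normalized to artemisinin (0.29 uM) and DMSO controls. Infected red cells: 0.3% parasitemia, 2.5% hematocrit, 72 h, 37 C.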

Several values for one entry are separate records, joined by “and”; a condition that tells them apart may be missing. Equal entries are not always repeated. Records with an inconclusive call do not appear. Activity calls are given as the source filed them.

T1 sequence (P35557 whole entry, looked up): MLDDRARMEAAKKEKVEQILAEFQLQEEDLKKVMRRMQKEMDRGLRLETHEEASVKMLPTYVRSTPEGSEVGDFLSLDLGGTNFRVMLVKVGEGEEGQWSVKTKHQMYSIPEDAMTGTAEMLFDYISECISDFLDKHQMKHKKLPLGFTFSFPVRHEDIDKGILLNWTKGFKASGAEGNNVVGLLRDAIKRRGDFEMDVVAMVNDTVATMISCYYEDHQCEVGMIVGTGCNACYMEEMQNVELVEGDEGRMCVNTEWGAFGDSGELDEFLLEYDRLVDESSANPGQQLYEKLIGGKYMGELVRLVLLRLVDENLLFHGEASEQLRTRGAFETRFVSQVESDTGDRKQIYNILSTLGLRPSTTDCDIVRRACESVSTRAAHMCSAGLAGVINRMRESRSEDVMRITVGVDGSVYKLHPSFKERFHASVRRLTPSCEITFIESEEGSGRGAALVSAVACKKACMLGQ
T1 sequence (Q14397 whole entry, looked up): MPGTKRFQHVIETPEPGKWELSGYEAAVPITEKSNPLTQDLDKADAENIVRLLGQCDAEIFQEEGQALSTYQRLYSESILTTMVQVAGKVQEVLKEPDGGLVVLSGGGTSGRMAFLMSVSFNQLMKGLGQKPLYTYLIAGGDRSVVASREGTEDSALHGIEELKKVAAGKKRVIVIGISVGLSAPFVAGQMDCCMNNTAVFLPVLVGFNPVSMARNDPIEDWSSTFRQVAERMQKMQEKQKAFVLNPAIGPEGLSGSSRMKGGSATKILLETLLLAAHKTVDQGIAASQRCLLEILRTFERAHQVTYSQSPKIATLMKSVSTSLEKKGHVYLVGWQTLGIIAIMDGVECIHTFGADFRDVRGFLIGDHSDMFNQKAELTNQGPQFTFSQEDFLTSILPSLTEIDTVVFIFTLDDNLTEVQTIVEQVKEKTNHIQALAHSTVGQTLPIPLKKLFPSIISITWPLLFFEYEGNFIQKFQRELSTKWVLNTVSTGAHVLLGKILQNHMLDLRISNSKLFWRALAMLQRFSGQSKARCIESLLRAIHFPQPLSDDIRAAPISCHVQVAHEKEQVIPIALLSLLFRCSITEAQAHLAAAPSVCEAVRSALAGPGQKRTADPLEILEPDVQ

Take `C#CCOC(=O)C1=CCCN(C)C1`: the outcome in assay [1], in assay [2] and in assay [3] was inactive. The max response in [4] is 10.6% (inactive).
With `CC(=O)NCCc1c[nH]c2ccccc12`, the outcome in [1], in assay [2] and in assay [3] was inactive. Moreover, the max response in [4] was 17.3% (inactive).
As to `CNCCc1ccc(O)c(O)c1`, the result in assay [1], in assay [2] and in [3] was inactive.
On to `CC(C)(C)NCC(O)c1ccc(O)c(CO)c1` (configuration not stated), for which the outcome in assay [5] was inactive.
Take `CN[C@@H]1C[C@@H](c2ccc(Cl)c(Cl)c2)c2ccccc21`: the result in assay [1], in assay [2] and in assay [3] was inactive.
For `CC(Cc1ccc(O)cc1)NCC(O)c1cc(O)cc(O)c1` (configuration not stated), the result in [1], in [2] and in assay [3] was inactive.
In the case of `NCc1cc(=O)[nH]o1`, the outcome in [1], in assay [2] and in assay [3] was inactive. The max response in [4] is 24.8% (inactive).
Consider `NC1CC1c1ccccc1` (configuration not stated), for which the outcome in [1], in [2] and in [3] was inactive. Also, in [4], the max response was 14.3% (inactive). In [6], the parasite growth, % of DMSO control turned out to be 95.6%. Further, the parasite growth remaining, % of DMSO control (lower = more inhibition) in assay [7] worked out at 17.6%. For the same compound, the parasite growth, % of control (lower = inhibition) in assay [8] came out at 105%.
Regarding `NC(CCP(=O)(O)O)C(=O)O` (configuration not stated), the result in assay [1], in assay [2] and in assay [3] was inactive. The max response in [4] was 12.6% (inactive).
Turning to `NC(N)=NOCCC(N)C(=O)O` (configuration not stated), the outcome in assay [1], in assay [2] and in [3] was inactive. Moreover, in assay [4], the max response is 10.4% (inactive).
For the compound `S=C(NC1CCCCC1)N1CCC(c2cnc[nH]2)CC1`, the result in [1], in [2] and in [3] was inactive. In assay [4], the max response was 16.5% (inactive).
For the compound `Oc1ccc2c3c1O[C@H]1c4[nH]c5c(c4C[C@@]4(O)[C@@H](C2)N(CC2CC2)CC[C@]314)C[C@@]1(O)[C@H]2Cc3ccc(O)c4c3[C@@]1(CCN2CC1CC1)[C@H]5O4`, the outcome in [1], in assay [2] and in assay [3] was inactive. Also, in assay [6], the parasite growth, % of DMSO control was found to be 10.3%. In [7], this compound showed a parasite growth remaining, % of DMSO control (lower = more inhibition) of 25.9%. Further, the parasite growth, % of control (lower = inhibition) in [8] was determined as 13%. In [9], this compound had a growth, % of control of 4.03%.
Take `O=C(O)[C@@H]1CCN1`: the outcome in assay [1], in [2] and in assay [3] was inactive. The max response in assay [4] was 23.1% (inactive).
For the compound `NC(CP(=O)(O)O)C(=O)O` (configuration not stated), the result in assay [1], in assay [2] and in assay [3] was inactive. For the same compound, the max response in assay [4] is 4% (inactive).
As for `C/C=C(/C)C(=O)O[C@H]1C(C)=C2[C@H]([C@@H]1OC(=O)CCCCCCC)[C@@](C)(OC(C)=O)C[C@H](OC(=O)CCC)[C@@]1(O)[C@H]2OC(=O)[C@@]1(C)O`, the result in assay [1], in assay [2] and in assay [3] was inactive. In addition, in assay [10], the remaining parasite growth % (stronger effect = lower value) is -0.149%. In addition, the activity, percent of control in assay [11] is 1.02%.
As to `CCCN(CCC)[C@@H]1CCc2ccc(O)cc2C1`, the outcome in assay [1], in assay [2] and in [3] was inactive. For the same compound, the max response in assay [4] was 10.7% (inactive).
Take `COc1ccc2c(c[n+](C)c3c4cc5c(cc4ccc23)OCO5)c1OC`: the outcome in assay [1], in assay [2] and in assay [3] was inactive. Further, in assay [4], the Potency is 18.7 µM (active). Also, in [10], the remaining parasite growth % (stronger effect = lower value) was 47.6%. For the same compound, in [11], the activity, percent of control came out at 36.7%. This compound had a parasite growth, % of DMSO control in [6] of 71.2%. This compound also showed a parasite growth remaining, % of DMSO control (lower = more inhibition) in assay [7] of 74.8%. The parasite growth, % of control (lower = inhibition) in [8] was 99%. Also, in [9], the growth, % of control worked out at 104%.
Consider `NCCc1c[nH]c2ccccc12`, for which the result in [1], in assay [2] and in assay [3] was inactive. Moreover, the max response in [4] is 11% (inactive).
Take `c1ccc(CCCN2CCN(CCOC(c3ccccc3)c3ccccc3)CC2)cc1`: the result in assay [1], in [2] and in [3] was inactive. This compound also had a parasite growth, % of DMSO control in assay [6] of 9.93%. Besides, in [7], the parasite growth remaining, % of DMSO control (lower = more inhibition) was 25.6%. The parasite growth, % of control (lower = inhibition) in [8] is 18.7%. For the same compound, the growth, % of control in assay [9] was found to be 19.2%.
As to `CS(=N)(=O)CC[C@H](N)C(=O)O` (some centres not stated), the result in assay [1], in assay [2] and in [3] was inactive. For the same compound, in assay [4], the max response is -10.6% (inactive).
Turning to `COc1cc(C(O)CN)ccc1O` (configuration not stated), the outcome in assay [1], in assay [2] and in assay [3] was inactive. For the same compound, the max response in assay [4] is 2.34% (inactive).
As for `O=C(N[C@H]1CN2CCC1CC2)c1ccc(Cl)cc1`, the outcome in assay [1], in assay [2] and in [3] was inactive. In assay [6], this compound displayed a parasite growth, % of DMSO control of 89.4%. Also, the parasite growth remaining, % of DMSO control (lower = more inhibition) in assay [7] amounted to 82.1%. The parasite growth, % of control (lower = inhibition) in [8] amounted to 31.9%.
Turning to `C[C@]12CCC3C(CC[C@H]4C[C@H](O)CC[C@]34C)C1CC[C@@H]2C(=O)CO` (some centres not stated), the result in assay [1], in assay [2] and in assay [3] was inactive. The max response in assay [4] is 12.3% (inactive).
As to `NC1CCc2cc(O)c(O)cc2C1` (configuration not stated), the result in [1], in [2] and in [3] was inactive. In assay [4], the max response is 20.3% (inactive).
For `CC(=O)[C@H]1CCC2C3CC[C@H]4C[C@H](O)CC[C@]4(C)C3CC[C@@]21C` (some centres not stated), the result in [1], in assay [2] and in assay [3] was inactive. The max response in [4] is 27.5% (inactive).
On to `Cn1cnc(CCN)c1`, for which the outcome in assay [1], in assay [2] and in assay [3] was inactive. In addition, in assay [4], the max response was 33.2% (inactive).
As for `C[N+]1(C)C2CCC1CC(OC(=O)C(CO)c1ccccc1)C2` (configuration not stated), the result in assay [1], in assay [2] and in assay [3] was inactive. Further, the max response in assay [4] is 23.1% (inactive) and 28.3% (inactive).
As for `CCCN1CCC[C@H](c2cccc(O)c2)C1`, the outcome in [1], in assay [2] and in assay [3] was inactive. Also, the max response in assay [4] is -8.29% (inactive) and 20.7% (inactive).
In the case of `CC[C@@]1(O)C(=O)OCc2c1cc1n(c2=O)Cc2cc3ccccc3nc2-1`, the result in assay [1], in assay [2] and in assay [3] was inactive. In [4], the max response was -1.6% (inactive). This compound displayed a parasite growth, % of DMSO control in [6] of 15.1%. Besides, the parasite growth remaining, % of DMSO control (lower = more inhibition) in [7] worked out at 12.9%. For the same compound, in assay [8], the parasite growth, % of control (lower = inhibition) amounted to 19.3%. Besides, the growth, % of control in assay [9] was 5.89%.
Consider `CCCN(CCC)C1CCc2ccc(O)cc2C1` (configuration not stated), for which the outcome in [1], in [2] and in [3] was inactive. In addition, the max response in assay [4] was 6.52% (inactive).
In the case of `Cc1c(C(=O)c2cccc3ccccc23)c2cccc3c2n1[C@H](CN1CCOCC1)CO3`, the outcome in [1] and in assay [2] was inactive. The same compound displayed a parasite growth, % of DMSO control in [6] of 15.4%. In assay [7], this compound came in with a parasite growth remaining, % of DMSO control (lower = more inhibition) of 47.9%. For the same compound, the parasite growth, % of control (lower = inhibition) in assay [8] is 48.7%. The compound also had a growth, % of control in [9] of 13.4%.
